SARS PLP yeast: inhibitors of SARS-CoV papain-like protease in yeast; Potency, µM (highest dose often 32.9 µM), for inactives: at the top dose activity, positive = growth rescue, actives largely listed as activators; AID 485353; actives 0.19% (n = 330,000); S. cerevisiae expressing SARS-CoV PLpro, growth rescue; calls by dose curve; also: 0% is about no effect; nearly all actives have a fitted effect of over 55% in size
Sm TGR inh: S. mansoni TGR enzyme inhibition. Q962Y6. purified TGR, DTNB reduction, TNB absorbance 405 nm. Potency, µM (top dose mostly 114 µM), without a hit: at the top dose activity change, negative = inhibition, most hits filed as inhibitors. actives 3% (n = 360,000). AID 485364; active = well fitted inhibition curve with a large enough effect; inconclusive = small, poorly fitted or top-dose-only effect; inactive = no such curve, though single readings can be large or run the other way; also: % is scaled to controls: 0 for no effect and ±100 for the full control effect; nearly all actives have a fitted effect of over 60% in size
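TGR 20 nM + NADPH 100 uM (dispensed conc.), cpd preinc 15 min RT; start with NADPH (500 uM addition) then DTNB (15 mM addition). Kinetic TNB absorbance, 405 nm filter. Four-parameter Hill fit across titration.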
* = called active by the depositor; u = inconclusive; x = not tested or not shown. Compounds with a hit are over-represented: about 3% of the library has one in this group of screens. Potency is read from the fitted curve at half-maximal effect.

SMILES	SARS PLP yeast	Sm TGR inh
CN(CC(=O)Nc1ccc(F)cc1)C(=O)c1cc(-c2ccco2)nc2ccccc12	-3%	11µM*
CCCCN(CCCC)C(=O)c1c[nH]c2ccc(S(=O)(=O)Nc3cccc(Cl)c3C)cc2c1=O	-1%	-4%
Nc1c(C(=O)NCCN2CCOCC2)c2nc3ccccc3nc2n1Cc1ccco1	1%	u
CC(C)(C)C1CCc2c(sc(NC(=O)Cn3nnc(-c4ccccc4Cl)n3)c2C#N)C1 (stereo not drawn)	x	1%
COc1cccc(C2C(C(=O)Nc3ccc(Cl)cc3)=C(C)Nc3c(C(=O)Nc4ccccc4)cnn32)c1OC (stereo not drawn)	x	0%
CC(C)(C)OC(=O)N1CCC(c2c(C(=O)N3CCN(c4ncccn4)CC3)cnn2-c2ccc(F)cc2)CC1	x	0%
Cc1ccc(S(=O)(=O)NCC(=O)N(CC(=O)NCc2ccco2)Cc2ccc(F)cc2)cc1	-1%	3%
O=C1NC(=O)/C(=C/c2cccc(O)c2)N1	3%	-17%
CN1CCN/C1=C(/C(Cl)=C(Cl)Cl)[N+](=O)[O-]	1%	1.1µM*
CN1CCc2nc(N)c(C#N)c(-c3ccccc3)c2C1	19%	-7%
Cc1cc(C)n(CCc2nc3c4ccccc4nc(N4CCN(c5ccccc5F)CC4)n3n2)n1	x	9%
O=C1NC(=O)N(Cc2ccccc2)C(=O)/C1=C\c1ccco1	2%	-48%
Oc1ccc(Cl)cc1C1=NNC(c2ccc(Cl)cc2)C1 (stereo not drawn)	-99%	u
O=C(Cn1c(=O)nc(-c2ccccc2)c2cc(Cl)ccc21)N1CCN(c2ccccc2F)CC1	x	6%
Cc1nc2nc[nH]n2c(=O)c1CCC(=O)Nc1ccc(F)cc1	x	-2%
C#CCSc1nsc(SCC#C)c1C#N	12%	35µM*
O=C(Cn1cc(SCc2c(F)cccc2Cl)c2ccccc21)N1CCCCCC1	x	7%
COc1ccc(NC(=O)CSc2oc(-c3ccco3)nc2S(=O)(=O)c2ccc(Br)cc2)c(OC)c1	x	-25%
COc1ccc2c(c1)nc(SCC(=O)c1ccc(Br)s1)n2C	9%	32µM*
O=C(NCc1ccco1)c1scc2c1OCCO2	11%	35µM*
CCN(CC)S(=O)(=O)c1ccc(NC(=O)c2cc3ccc4cccnc4c3[nH]2)cc1	x	-1%
Cc1oc(-c2ccc(C(=O)NCc3ccccc3Cl)cc2)nc1CN1CCc2ccccc21	x	-1%
Cc1ccc(NC(=O)CSc2nnc(-c3ccco3)o2)cc1	0%	79µM*
Cc1ccccc1CN1CCNC(=O)C1CC(=O)O (stereo not drawn)	2%	25µM*
CCn1cc2c(n1)-c1c(oc(C(=O)Nc3ccc(Br)cc3F)c1C)CC2	x	-3%
SMILES	SARS PLP yeast	Sm TGR inh
COc1ccc(C)cc1NC(=O)c1cnc2ccc(C)cn2c1=O	x	-14%
O=C(NCCC1=CCCCC1)C(=O)NCc1ccccc1	11%	14%
COc1ccc(NC(=O)c2noc3c2CSc2ccccc2-3)cc1Cl	x	7%
CCC(=O)N(CCC(c1ccco1)C(C)C)Cc1ccccc1 (stereo not drawn)	-1%	0%
COc1ccc(CN2C(=O)N(c3ccc(C)cc3)C(=O)C2CC(=O)Nc2ccccc2)cc1OC (stereo not drawn)	x	1%
N#CC(C#N)=C1C=CC=CN1/C(=C\c1ccco1)C(=O)c1ccc(Cl)cc1	14%	1.4µM*
CC1CCN(c2ccc(NC(=S)NC(=O)c3ccco3)cc2)CC1	2%	u
O=C(CCc1ccccc1)NNC(=S)NC(=O)c1ccccc1	5%	8%
Cc1ccc(NC(=O)c2oc3c(c2C)-c2[nH]ncc2CC3)c(Cl)c1	x	-12%
Cc1ccc(NC(=O)CSCn2nnc3c(=O)[nH]c(Cc4ccc(F)cc4)nc32)c(C)c1	x	-3%
Cc1ccc(-c2cc(-c3ccco3)c(C#N)c(=O)[nH]2)cc1	-3%	2.2µM*
CCOc1ccc(N2C(=O)C(Cl)=C(N3CCOCC3)C2=O)cc1	0%	22µM*
Cc1ccc(Cl)cc1NC(=O)C1CCN(c2nnc(C)c3c(C)n(-c4ccccc4)nc23)CC1	x	-4%
N#Cc1sc2nc(-c3ccccc3)cc(-c3ccco3)c2c1N	-18%	40µM*
CCc1ccc(N2C(=O)NC(=O)/C(=C\C=C\c3ccco3)C2=O)cc1	0%	11µM*
CC(C)(C)c1ccc(/C=C/C(=O)N2CCN(c3ncccn3)CC2)cc1	-1%	-2%
Cn1cnnc1SCC(=O)c1cc2ccccc2oc1=O	1%	8.9µM*
Cc1c(C)n(C)c2ccc(C(=O)NCCc3ccc(Cl)cc3)cc12	x	-2%
CCOc1ccc(N(C)C(=O)C2CCN(S(=O)(=O)c3c(C)noc3/C=C/c3ccc(C)cc3)CC2)cc1	x	39%
Cc1cc(Nc2cc(F)ccc2C)nc(-n2nc(C)cc2C)n1	x	-1%
CCCNS(=O)(=O)c1ccc2nc(NC(=O)c3ccc(F)cc3)sc2c1	x	-4%
C=C/C(C)=C/CC1C(=C)CCC2C(C)(C(=O)O)CCCC12C (stereo not drawn)	0%	32µM*
COC(=O)CSc1nc2cc(OC)ccc2n1C	0%	25%
Cc1cccc(CSCc2ccc(C(=O)NCCc3ccccc3)o2)c1	x	-18%
CCOC(=O)/C(C#N)=C\C1=C(N2CCCC2)CC(C)(C)OC1	-5%	-7%
SMILES	SARS PLP yeast	Sm TGR inh
Cc1ccc(C)c(NC(=O)C2CC=CCC2C(=O)O)c1 (stereo not drawn)	5%	-3%
CCOc1ccc(NC(=O)CSc2oc(-c3cccs3)nc2S(=O)(=O)c2ccc(C)cc2)cc1	x	0%
Cc1c(C(=O)N2CCCC2)oc2c1-c1nn(CC(=O)NCc3ccccc3Br)cc1CC2	x	-29%
Cc1ccccc1N1C(=O)C(Cl)=C(N2CCOCC2)C1=O	1%	-6%
COc1cccc(CC2(CO)CCCN(Cc3ccccc3-c3ccco3)C2)c1 (stereo not drawn)	1%	50µM*
Cc1c(NC(=O)c2ccco2)cccc1-c1nc2cccnc2s1	-13%	20µM*
COCc1[nH]c(=S)c(C#N)cc1C(=O)OC	-1%	20µM*
C=CCNC(=S)N1CCN(CCN=CC2=C(O)CC(c3cccs3)CC2=O)CC1 (stereo not drawn)	-1%	-7%
COc1ccc(-c2cn3c(n2)sc2cc(C(=O)NCc4cccs4)ccc23)cc1	x	-13%
CS(=O)(=O)N1CCc2cc(C(=O)Nc3ccc(S(N)(=O)=O)cc3)ccc21	x	-3%
O=C1c2ccncc2C(=O)N1CO	-1%	50µM*
O=C(CSc1nc2ccccc2nc1Cc1ccc(Cl)cc1)NCCc1ccccc1	x	8%
O=c1[nH]c(=S)n(C2CC2)c(O)c1/C=N/Nc1cccc2ccccc12	-6%	35µM*
C=CCn1c(N)c(C(=O)NCC2CCCO2)c2nc3ccccc3nc21 (stereo not drawn)	1%	13%
COc1ccc(S(=O)(=O)N(C)C(C)CCc2ccco2)cc1 (stereo not drawn)	1%	20µM*
Cc1ccccc1C(=O)Nc1nnc(SCc2cc(=O)c3c(C)ccc(C)c3[nH]2)s1	x	15%
